{"source": "PubChem BioAssay (Tox21)", "note": "Results filed as inconclusive are left out. A call without a number means that no potency is given here. Values without a mark were called inactive. Active and inactive are the calls of the source. Calls come from the whole dose curve; as a rule, active = well fitted cell-killing curve with a large enough effect in the repeat runs; inconclusive = weak or mixed curves; inactive = flat fitted curve, though single readings scatter."}
{"assay": "qHTS assay to identify small molecule antagonists of the TGF-beta/Smad signaling pathway - cell viability counter screen (AID 1346824); note: nearly all actives have a fitted effect of over 50% in size", "details": "SBE-bla HEK293T viability, CellTiter-Glo luminescence; series mostly up to 76.8 µM; viability change, negative = cytotoxic: at the top concentration", "source_text": "U.S. Tox21 Program National Center for Advancing Translational Sciences [NCATS] NIH Chemical Genomics Center [NCGC] U.S. Environmental Protection Agency [EPA] National Institutes of Environmental Health Sciences [NIEHS] National Toxicology Program [NTP] U.S. Food and Drug Administration [FDA] Tox21 Assay Overview: Transforming growth factor beta (TGF-beta) superfamily consists of a large number of structurally related dimeric proteins that act as hormones or local mediators in regulating a wide range of biological functions. This superfamily includes TGF-betas themselves, the bone morphogenetic proteins (BMPs) and the activins. These ligands induce oligomerization of serine/threonine receptor kinases and phosphorylate the cytoplasmic signaling molecules of Smad protein family. CellSensor SBE-bla HEK 293T cell line (Life Technologies, Carlsbad, CA), responsive to TGF-beta was used to screen Tox21 10K compound library for identification of agonists/antagonists of the Smad signaling pathway. This cell line contains a beta-lactamase reporter gene under control of the Smad binding element (SBE) stably integrated into HEK 293T cells. Also cytotoxicity of the compounds was tested in parallel by measuring the cell viability using CellTiter-Glo assay system in the same wells.\nTox21 Assay Protocol Summary: SBE-bla HEK 293T cells were dispensed at 4,000/well in 5 uL of assay medium into black wall/clear-bottom 1536-well plates using a Multidrop Combi (ThermoFisher Scientific, Waltham, MA) dispenser. After the assay plates were incubated at 37 C and 5% CO2 for an overnight, 23 nL of compounds dissolved in DMSO, positive controls or DMSO only was transferred to the assay plate by a Pintool station (Kalypsys, San Diego, CA). Compound transfer was followed by the addition of 1 uL of 0.25 ng/mL TGF-beta1 or assay buffer using two separate tips of Flying Reagent Dispenser (FRD, Aurora Discovery, San Diego, CA). The assay plates were incubated at 37 C and 5% CO2 for 5 hr. One uL of LiveBLAzer B/G FRET substrate (Life Technologies) was added using a Flying Reagent Dispenser (FRD, Aurora Discovery, San Diego, CA) and the plates were incubated at room temperature for 2 hr. Fluorescence intensity (405 nm excitation, 460 nm and 530 nm emissions) was measured using an Envision plate reader (PerkinElmer, Shelton, CT). For cytotoxicity read, 4 uL of CellTiter-Glo reagent (Promega Corporation, Madison, WI) was added to each well of the assay plates using FRD. After 30 min incubation at room temperature, the luminescence intensity was measured using ViewLux plate reader (PerkinElmer)."}
{"smiles": "CN1C(C(=O)Nc2ccccn2)=C(O)c2ccccc2S1(=O)=O", "Potency": "inactive"}
{"smiles": "COC(=O)c1ccccc1", "Potency": "inactive"}
{"smiles": "Cc1cccc(N(C)C(=S)Oc2ccc3ccccc3c2)c1", "viability change, negative = cytotoxic": "-5.97% [at 35.3 µM]"}
{"smiles": "C#C[C@]1(O)CC[C@H]2[C@@H]3CCC4=Cc5oncc5C[C@]4(C)[C@H]3CC[C@@]21C", "Potency": "inactive"}
{"smiles": "O=C(O)c1ccccc1Nc1cccc(C(F)(F)F)c1", "Potency": "inactive"}
{"smiles": "CCCc1c(OCCCCc2nn[nH]n2)ccc(C(C)=O)c1O", "Potency": "inactive"}
{"smiles": "CC(C)=CCCC(C)CCO", "note": "(stereo not given)", "Potency": "inactive"}
{"smiles": "c1ccc2cc(Nc3ccc(Nc4ccc5ccccc5c4)cc3)ccc2c1", "Potency": "inactive"}
{"smiles": "CC(C)CC(C)(O)C#CC(C)(O)CC(C)C", "note": "(stereo not given)", "viability change, negative = cytotoxic": "3.45%"}
{"smiles": "COc1c(Cl)c(Cl)c(Cl)c(Cl)c1Cl", "Potency": "inactive"}
{"smiles": "Cc1ccc(C(=O)c2cc(O)c(O)c([N+](=O)[O-])c2)cc1", "Potency": "inactive"}
{"smiles": "C=C(C)C1CC=C(C)CC1", "note": "(stereo not given)", "Potency": "inactive"}
{"smiles": "CN(C)CCC=C1c2ccccc2CCc2ccccc21", "Potency": "inactive"}
{"smiles": "O=S(=O)(O)c1ccc(O)cc1", "Potency": "inactive"}
{"smiles": "CN(C)c1nc(N(C)C)nc(N(C)C)n1", "Potency": "inactive"}
{"smiles": "Nc1ccc(Cl)cc1Cl", "Potency": "inactive"}
{"smiles": "CC(=O)CC/C=C(\\C)CCC=C(C)C", "Potency": "inactive"}
{"smiles": "Nc1ncnc2nc[nH]c12", "Potency": "inactive"}
{"smiles": "Clc1nc(Cl)c(Cl)c(Cl)c1Cl", "Potency": "inactive"}
{"smiles": "CC(C)=CCC/C(C)=C\\CO", "Potency": "inactive"}
{"smiles": "c1ccc2sc(SSN3CCOCC3)nc2c1", "Potency": "inactive"}
{"smiles": "O=[N+]([O-])c1ccc2c(c1)Cc1ccccc1-2", "Potency": "inactive"}
{"smiles": "CCC(C)CO", "note": "(stereo not given)", "Potency": "inactive"}
{"smiles": "O=C(Nc1ccc(Cl)cc1)Nc1ccc(Cl)c(Cl)c1", "Potency": "inactive"}
{"smiles": "CCCCNS(=O)(=O)c1ccccc1", "Potency": "inactive"}
{"smiles": "CCCC(=O)O", "Potency": "inactive"}
{"smiles": "Cc1ccc2c(n1)Oc1ccc(C(C)C(=O)OCC(=O)N(C)C)cc1C2", "note": "(stereo not given)", "Potency": "inactive"}
{"smiles": "Cc1c(OCC(F)(F)F)ccnc1CS(=O)c1nc2ccccc2[nH]1", "note": "(stereo not given)", "viability change, negative = cytotoxic": "2.7%"}
{"smiles": "CCCCOCCOCCOCCO", "Potency": "inactive"}
{"smiles": "Brc1cc(Oc2cc(Br)c(Br)c(Br)c2Br)c(Br)c(Br)c1Br", "Potency": "inactive"}
{"smiles": "CC(=O)c1ccccn1", "Potency": "inactive"}
{"smiles": "O=C(c1ccc(OCCN2CCCCC2)cc1)c1c(-c2ccc(O)cc2)sc2cc(O)ccc12", "Potency": "inactive"}
{"smiles": "CCC(C)OC(=O)c1ccc(O)cc1", "note": "(stereo not given)", "Potency": "inactive"}
{"smiles": "CC1=CCC(C(C)(C)O)CC1", "note": "(stereo not given)", "Potency": "inactive"}
{"smiles": "CCCCc1oc2ccccc2c1C(=O)c1cc(I)c(OCCN(CC)CC)c(I)c1", "Potency": "inactive"}
{"smiles": "c1ccc2c(c1)c1cccc3ccc4cccc2c4c31", "Potency": "inactive"}
{"smiles": "c1cc(-c2ccncc2)ccn1", "Potency": "inactive"}
{"smiles": "C=C(C)C(=O)OCCOC(=O)C(=C)C", "Potency": "inactive"}
{"smiles": "OC1CCCCCCCCCCC1", "Potency": "inactive"}
{"smiles": "C#C[C@]1(O)CC[C@H]2[C@@H]3CCc4cc(OC)ccc4[C@H]3CC[C@@]21C", "Potency": "inactive"}
